# An excerpt weighted towards active compounds, which were near 10% of everything screened.
# Luciferase inh: Photinus pyralis luciferase inhibition. purified P. pyralis luciferase, luminescence, biochemical. hit rate 2.5% among 76,000. AID 1347043. P08659. Potency, µM (series often up to 115 µM), actives largely listed as inhibitors; note: nearly all actives have a fitted effect of over 65% in size
# Target sequence (P08659 whole entry, looked up): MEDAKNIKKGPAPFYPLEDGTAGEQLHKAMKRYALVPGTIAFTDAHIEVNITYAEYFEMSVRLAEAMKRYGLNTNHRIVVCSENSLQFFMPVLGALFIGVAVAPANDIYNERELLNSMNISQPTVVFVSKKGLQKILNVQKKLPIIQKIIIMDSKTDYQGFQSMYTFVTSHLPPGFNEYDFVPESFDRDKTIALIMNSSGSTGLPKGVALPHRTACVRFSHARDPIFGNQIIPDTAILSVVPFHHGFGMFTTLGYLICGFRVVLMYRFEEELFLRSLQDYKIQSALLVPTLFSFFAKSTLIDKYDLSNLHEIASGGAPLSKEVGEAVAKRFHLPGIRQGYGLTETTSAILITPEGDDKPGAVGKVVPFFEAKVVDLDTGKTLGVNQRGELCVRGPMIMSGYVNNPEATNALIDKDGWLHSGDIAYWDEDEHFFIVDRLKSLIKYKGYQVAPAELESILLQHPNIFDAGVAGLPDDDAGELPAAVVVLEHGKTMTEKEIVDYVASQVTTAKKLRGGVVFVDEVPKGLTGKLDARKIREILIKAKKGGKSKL
#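 Luminescence read by CCD imaging after purified firefly luciferase (10nM final) was added to substrate buffer holding 10uM D-luciferin and 10uM ATP, pH 7.5, pre-dosed with compound.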
# HEK cytotox: HEK 293 cell cytotoxicity; HEK 293 viability, ATP luminescence (CellTiter-Glo), 48-72 h; Potency, µM (series often up to 115 µM), for the others: top-dose activity change, negative = cytotoxicity, most hits filed as inhibitors; hit rate 6.6% among 94,000; AID 1345083; note: nearly all actives have a fitted effect of over 60% in size
#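 qHTS cytotoxicity; HEK 293, 250 cells/well; compound pinned; 48 or 72 hr, 37 degree Celsius, 5% CO2, 95% humidity; CellTiter-Glo, 10 min RT; luminescence (ATP).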
# GPT2 inhibitor: blocks human glutamate pyruvate transaminase 2. Q8TD30. hit rate 0.25% among 100,000. Potency, µM (doses to about 57.7 µM), for inactives: top-dose activity change, negative = inhibition, actives largely listed as inhibitors. Recombinant GPT2, coupled pyruvate oxidase/HRP Amplex Red fluorescence. AID 1671188; note: nearly all actives have a fitted effect of over 60% in size
#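 Fluorescence of coupled pyruvate oxidase/HRP/Amplex Red system (50uM Amplex, 30 min, dark) reports pyruvate formed by GPT2. Enzyme reaction: 10ng/uL GPT2, 2mM L-alanine, 250uM a-KG, 30 min room temperature, pH 7.5; 50uM AOA control.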
# 3T3 cytotox: kills NIH 3T3 cells | NIH 3T3 viability, CellTiter-Glo ATP luminescence, 48-72 h | Potency, µM (doses to about 96.7 µM), for the others: top-dose activity change, negative = cytotoxicity, actives largely listed as inhibitors | hit rate 4.3% among 94,000 | AID 1345082; note: nearly all actives have a fitted effect of over 55% in size
#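 Luminescent ATP readout (CellTiter-Glo, 10 min RT) after 48 or 72 hr compound exposure of NIH 3T3 cells seeded at 400 cells/well in 1536-well format; quantitative HTS.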
# NPR1 antag: antagonists of human natriuretic peptide receptor Npr1 | HEK293 hNpr1 GloSensor cGMP, ANP-stimulated luminescence | Potency, µM (doses to about 46.3 µM), without a hit: at the highest dose activity change, negative = inhibition, most hits filed as inhibitors | hit rate 1.6% among 76,000; calls by dose curve; note: nearly all actives have a fitted effect of over 60% in size
#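 HEK293 cells stably expressing human Npr1 and cGMP GloSensor pGS-40F, loaded 2 h with 2% GloSensor reagent, given compound 30 min at room temperature. Luminescence read before and 20 min after 0.1 nM hNppA.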
# * marks the source's active call; other numbers are inactive results; i = inactive; u = inconclusive; x = no result given; [ ] = remark or other dose. Unless noted, calls come from the whole dose curve; as a rule, active = well fitted curve in the direction sought with a large enough effect; inconclusive = small, poorly fitted or top-dose-only effect, or another doubt; inactive = no such curve, though single readings can be large; an effect the other way counts as inactive or inconclusive. % is set by controls: 0 for no effect and ±100 for the full control effect; potency is the fitted concentration of half-maximal effect.
SMILES,Luciferase inh,HEK cytotox,GPT2 inhibitor,3T3 cytotox,NPR1 antag
COc1cccc(CN2CCc3nc(C(=O)Nc4cccnc4)oc3CC2)c1,22.4µM*,u,2.7%[88.5 µM],u,u
COc1cc(-c2onc(C)c2C(=O)N(C)Cc2ccccc2)cc(OC)c1OC,i,u,0.8%,u,-19.4%
COc1ccc(CN2CCCCCNC(=O)[C@@H]3CCC[C@@H]32)cc1Cn1ccnc1,i,u,i,u,-2.6%
Cc1noc(C)c1-c1cc2c(cc(C)n2CCN(C)C)c(-c2ccc(CO)cc2)n1,i,79.4µM*,u,u,-20.9%[70.6 µM]
Cc1cccc(C(=O)N[C@@H]2CN(C3CCOCC3)C[C@H]2CN(C)C)c1,i,u,i,-0.5%,-13.2%
COc1ccc(-c2cc(N3CCCN(C(=O)c4ccc(C)s4)CC3)n[nH]2)cc1,u,39.8µM*,u,u,0.0%
CNC(=O)c1cc(C2CC2)nc2c1c(C1CCCN1C(=O)c1ccc(OC)cc1)nn2C (configuration not stated),x,-3.5%,x,-16.0%,x
COc1cccc(CCC(=O)N2CCCN(c3cc(-c4ccc(Cl)cc4)[nH]n3)CC2)c1,i,u,2.3%,35.5µM*,u
COCC(=O)N1CCN(C(=O)c2nc3cccnc3n(-c3ccccc3OC)c2=O)CC1,x,-0.7%,1.5%,-16.1%,x
CC(C)(C)c1ccc(-c2cc(C[C@H]3CNCC[C@H]3CC(=O)NCc3cccnc3)no2)cc1,i,u,0.5%,20µM*,7.0%
CN1CC(=O)N(C2CCCNCC2)Cc2c(NCCCN3CCCCC3)ncnc21 (configuration not stated),x,2.4%,i,i,x
CN(C)c1cccc(C(=O)N2CCC(c3n[nH]c(=O)n3-c3ccccc3)CC2)c1,31.6µM*,3.8%,i,-19.6%,0.0%
CCCc1noc(-c2cccn3c(CNC(=O)c4ccc(OC)cc4)nnc23)n1,i,i,i,-12.2%,-0.6%
Fc1ccccc1-c1noc(-c2nc(-c3ccccc3F)no2)n1,i,-5.7%,u,i,3.4%
COc1ccc(CN2CCc3nc(C(=O)NCc4cccc(F)c4)oc3CC2)cc1,i,u,-4.9%[88.5 µM],u,-29.1%[70.6 µM]
CC1(C)OC2=C(C(=O)c3ccccc3C2=O)[C@H](NCc2ccccc2)[C@H]1O,x,x,13.7µM*,x,x
COCC(=O)N[C@@H]1C=C[C@@H](c2c(C)nn(-c3ccc(C(C)(C)C)cc3)c2C)C1,u,39.8µM*,-0.1%[88.5 µM],22.4µM*,-27.1%[70.6 µM]
COCC(=O)NCCNC(=O)c1cccc(-c2ccsc2)c1,x,-16.2%[172 µM],i,-27.7%[138 µM],x
O=C1COc2ccc(Oc3ccccc3)nc2CN1CCOc1ccccc1,i,100µM*,1.1%[88.5 µM],u,u
CCN1c2cc(C(=O)Nc3ccc(Cl)c(C)c3)ccc2C(=O)N2CCCCC21 (configuration not stated),i,15.8µM*,i,u,3.6%
CC1(COc2cccnc2)COc2ccc(C(=O)NCc3cnccn3)cc2N1 (configuration not stated),i,u,i,-14.8%[138 µM],-1.6%[70.6 µM]
CC(=O)N1CCCC(C(=O)N2CCC(c3nc4ncccc4[nH]3)CC2)C1 (configuration not stated),x,i,u,1.6%,x
Cc1nn(C)c2nc(NCCCOC3CCCC3)sc12,35.5µM*,31.6µM*,-7.3%,u,u
COc1cccc(CN2Cc3nc(-c4c(C)noc4C)ccc3OCC2=O)c1,i,u,4.9%[88.5 µM],39.8µM*,-7.0%[70.6 µM]
COc1ccc(C(=O)NCCNC(=O)c2cccc(-c3cc(F)ccc3OC)c2)cc1,x,39.8µM*,i,u,x
COc1ccc(-c2cc(N3CCN(C(=O)c4ccc(C)nc4)CC3)n[nH]2)cc1,i,u,4.6%,u,1.2%
COc1ncc(-c2nccc3c(=O)cc(N(C)c4ccccc4)oc23)cn1,i,-26.1%[172 µM],-2.9%[88.5 µM],31.6µM*,0.8%[70.6 µM]
COc1cc(-c2cc(C)c3cccc(OC)c3n2)cc2c1OCCN(C(=O)CCN)C2,i,u,-16.5%,89.1µM*,0.2%

# Screening data from PubChem.
